Screening data as filed in PubChem.
Cycloheximide cs – affects cycloheximide protein synthesis inhibition readout, counter-screen; cell reporter, cycloheximide protein synthesis inhibition counterscreen; max response, %; 12% of 300,000 active; AID 2314; in the data active = max response mostly above about 13%, no sharp cut-off; inactive = mostly below about 14%; also: read at 38.3 µM for the half of the compounds with a filed dose; 0% is about no effect
Shiga inhibitor – inhibitors of Shiga toxin in Vero cells; 9.2% of 290,000 active; inhibition, % at 38.7 µM; Vero cells, Shiga toxin protein synthesis inhibition reporter; in the data active = inhibition mostly above about 28%, no sharp cut-off; inactive = mostly below about 43%; also: 0% is about no effect
AmpC no deterg – blocks E. coli AmpC beta-lactamase in detergent-free assay; P00811; AmpC nitrocefin hydrolysis, absorbance 480 nm, 0.0001% Triton; Potency, µM (top dose mostly 57.1 µM), inactives show at the highest dose activity change, negative = inhibition, most hits filed as inhibitors; 0.52% of 330,000 active;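 also: potency is read from the fitted curve at half-maximal effect; plate controls were no compound for no effect and no enzyme for full effect; nearly all actives have a fitted effect of over 20% in size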
Target sequence (P00811 whole entry, looked up): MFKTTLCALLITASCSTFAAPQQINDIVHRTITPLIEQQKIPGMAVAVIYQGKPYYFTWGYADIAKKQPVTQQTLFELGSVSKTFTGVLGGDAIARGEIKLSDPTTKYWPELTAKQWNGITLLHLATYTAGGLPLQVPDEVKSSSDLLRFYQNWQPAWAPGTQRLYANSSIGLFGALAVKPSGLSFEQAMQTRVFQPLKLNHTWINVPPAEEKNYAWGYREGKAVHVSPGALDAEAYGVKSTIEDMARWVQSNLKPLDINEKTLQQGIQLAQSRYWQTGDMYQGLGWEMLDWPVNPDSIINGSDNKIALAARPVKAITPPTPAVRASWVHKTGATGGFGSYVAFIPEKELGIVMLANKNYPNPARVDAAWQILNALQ
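AmpC (5.3 nM in the dispensed reagent) in 20 mM phosphate pH 7.0 with 0.01% (detergent screen) or 0.0001% Triton X-100 was preincubated with compounds for 15 min at room temperature. Nitrocefin was then added from an 800 uM solution, and hydrolysis was followed at 480 nm.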
SARS PLpro yeast – inhibitors of SARS-CoV papain-like protease in yeast; 0.19% of 330,000 active; S. cerevisiae expressing SARS-CoV PLpro, growth rescue; Potency, µM (series often up to 32.9 µM), inactives show at the highest dose activity, positive = growth rescue, most hits filed as activators; calls by dose curve; also: potency is read from the fitted curve at half-maximal effect; 0% is about no effect; nearly all actives have a fitted effect of over 55% in size
AmpC inh detg – inhibitors of E. coli AmpC beta-lactamase with detergent; AmpC hydrolysis of nitrocefin, absorbance 480 nm, 0.01% Triton; Potency, µM (series often up to 114 µM), inactives show top-dose activity change, negative = inhibition, actives largely listed as inhibitors; 0.041% of 370,000 active; P00811; AID 485294;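 also: potency is read from the fitted curve at half-maximal effect; 0% = no-compound wells and -100% = no-enzyme wells; nearly all actives have a fitted effect of over 25% in size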
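20 mM phosphate pH 7.0 + 0.01% (detergent screen) or 0.0001% Triton X-100; 5.3 nM AmpC reagent; cpd preinc 15 min RT; nitrocefin (800 uM stock) to start; A480 q20 s × 4 min; Activity was normalised to no-enzyme and no-compound control wells.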
AMA1 RON2 block – disrupts binding of P. falciparum AMA1 to RON2. AlphaScreen AMA1-biotinylated RON2 peptide binding. Potency, µM (doses to about 58.2 µM), for inactives: at the top dose activity change, negative = inhibition, hits mostly inhibitors. 0.2% of 360,000 active. AID 720542;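 also: potency is read from the fitted curve at half-maximal effect; 0% = vehicle wells and -100% = peptide control; nearly all actives have a fitted effect of over 45% in size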
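AMA1 (3D7) with his tag at 25 nM final met compounds first, then biotinylated RON2 peptide at 25 nM; detection used donor plus acceptor beads, 10 µg/mL apiece, read by AlphaScreen after 30 min at room temperature.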
* hit, by the source's call; [ ] = another dose, or the depositor's remark. This excerpt belongs to a sample that is enriched for hits. Unless noted, calls follow the shape of the dose curve; as a rule, active = well fitted curve in the direction sought with a large enough effect; inconclusive = small, poorly fitted or top-dose-only effect, or another doubt; inactive = no such curve, though single readings can be large; an effect the other way counts as inactive or inconclusive.

How did Cc1cc(C)n(-c2ccc(C(=O)Nc3ccccn3)cc2)n1 do in these assays?
Cycloheximide cs: 38.1*; Shiga inhibitor: 65.0*; AmpC no deterg: 1.2%; SARS PLpro yeast: -5.4%; AmpC inh detg: inconclusive; AMA1 RON2 block: -5.3%

Results for CCN(C(=O)Cn1c(=O)oc2ccccc21)C1CCS(=O)(=O)C1 (stereo not drawn) ?
Cycloheximide cs: 0.5; Shiga inhibitor: 1.0; AmpC no deterg: -7.1%; SARS PLpro yeast: 7.0%; AmpC inh detg: -9.5%; AMA1 RON2 block: 6.3%

Results for CCNC(=O)COC(=O)c1cc(-c2ccccc2)nn1-c1ccccc1 ?
Cycloheximide cs: 6.5; Shiga inhibitor: -9.3; AmpC no deterg: 91.1%; SARS PLpro yeast: 5.7%; AmpC inh detg: -7.1%; AMA1 RON2 block: 6.5%

Results for O=C(O)CSc1nc2ccccc2n1Cc1ccccc1 ?
Cycloheximide cs: 0.8; Shiga inhibitor: -6.5; AmpC no deterg: -19.7%; SARS PLpro yeast: -0.2%; AmpC inh detg: 3.7%; AMA1 RON2 block: -12.2%

Results for Oc1c(C=Nc2ccccc2Cl)[nH]c2ccccc12 ?
Cycloheximide cs: 47.3*; Shiga inhibitor: 77.3*; AmpC no deterg: -18.5%; SARS PLpro yeast: 0.4%; AmpC inh detg: 3.4%; AMA1 RON2 block: 4.6%

How did Cc1nc2scc(-c3ccccc3)c2c(=O)n1N do in these assays?
Cycloheximide cs: -0.8; Shiga inhibitor: -5.3; AmpC no deterg: -12.8%; SARS PLpro yeast: -7.6%; AmpC inh detg: -7.3%; AMA1 RON2 block: 1.3%

Results for O=C(CCNS(=O)(=O)c1ccc2c(c1)CCC(=O)N2)Nc1ccc2c(c1)OCCO2 ?
Cycloheximide cs: 29.4*; Shiga inhibitor: 55.6*; AmpC no deterg: -4.0%; SARS PLpro yeast: -3.6%; AmpC inh detg: -6.1%; AMA1 RON2 block: -4.5%

How did CCc1ccc(OCC(=O)NC(=S)Nc2ccc(F)cc2)c(Br)c1 do in these assays?
Cycloheximide cs: 3.5; Shiga inhibitor: -5.5; AmpC no deterg: -20.7%; SARS PLpro yeast: 2.4%; AmpC inh detg: inconclusive; AMA1 RON2 block: 7.2%

How did CC(C)(C)c1cc(C(=O)NNc2cccc(Cl)c2)n(Cc2ccccc2)n1 do in these assays?
Cycloheximide cs: 19.6*; Shiga inhibitor: 45.6*; AmpC no deterg: inconclusive; SARS PLpro yeast: -5.1%; AmpC inh detg: -5.7%; AMA1 RON2 block: inconclusive

Results for COc1ccccc1OCCn1cc(C(=O)O)c2ccccc21 ?
Cycloheximide cs: 1.3; Shiga inhibitor: 22.4; AmpC no deterg: -12.3%; SARS PLpro yeast: -1.2%; AmpC inh detg: 0.2%; AMA1 RON2 block: 0.4%

What do the screens show for `Cc1ccc(OCCn2cc(C(=O)c3ccco3)c3ccccc32)cc1C`?
AmpC inh detg: -6.8%

Results for CCCc1cc(C(=O)NCCc2ccccc2)no1 ?
Cycloheximide cs: 53.4*; Shiga inhibitor: 86.5*; AmpC no deterg: 11.2µM*; SARS PLpro yeast: -6.8%; AmpC inh detg: -3.6%; AMA1 RON2 block: 8.1%

Results for O=C(CNS(=O)(=O)c1ccc(Br)s1)Nc1ccc2c(c1)OCCO2 ?
Cycloheximide cs: 31.6*; Shiga inhibitor: 39.4; AmpC no deterg: -41.8%; SARS PLpro yeast: 2.5%; AmpC inh detg: -20.5%; AMA1 RON2 block: 8.1%

Results for Cc1nnc(SCc2nc3ccccc3s2)n1-c1ccccc1 ?
Cycloheximide cs: 29.9*; Shiga inhibitor: 87.4*; AmpC no deterg: -7.1%; SARS PLpro yeast: 10.9%; AmpC inh detg: inconclusive; AMA1 RON2 block: -12.3%

How did O=[N+]([O-])c1ccc(S(=O)(=O)NNC(=S)NCCc2ccccc2)cc1 do in these assays?
Cycloheximide cs: 4.9; Shiga inhibitor: 1.4; AmpC no deterg: 75.1%; SARS PLpro yeast: 2.9%; AmpC inh detg: -1.4%; AMA1 RON2 block: 113.9%

What do the screens show for `O=C(/C=C/c1ccccc1)Nc1sc2c(c1C(=O)O)CCC2`?
Cycloheximide cs: 25.4*; Shiga inhibitor: 40.7*; AmpC no deterg: -27.1%; SARS PLpro yeast: -1.6%; AmpC inh detg: -14.6%; AMA1 RON2 block: 43.7%

What do the screens show for `CCCCCC(=O)NCc1c(C(F)(F)F)nn(C)c1N1CCOCC1`?
Cycloheximide cs: -2.4; Shiga inhibitor: -3.0; AmpC no deterg: -5.8%; SARS PLpro yeast: -1.2%; AmpC inh detg: 6.6%; AMA1 RON2 block: 15.2%
